# In the library only some 8.1% were active in any assay of this set; here they are far more common.
# Sfp PPTase inh: inhibitors of Bacillus subtilis Sfp phosphopantetheinyl transferase; Q9F4F7; Biochemical Sfp PPTase activity, qHTS; Potency, µM, inactives show largest response in the series, negative = inhibition, usual class: inhibitors; 310,000 tested, 3.5% active; AID 1490;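 further: the enzyme is Sfp with the accession as filed and its product quenches rhodamine fluorescence; 0% = enzyme reaction without inhibitor and -100% = no enzyme wells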
#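 Fluorescence-quenching assay: 15 nM Sfp-PPTase preincubated 15 min at room temperature with compound, then 5 uM rhodamine-CoA and 12.5 uM BHQ-2-labelled YbbR peptide added. Fluorescence (ex 525/em 598 nm) read at start and after 30 min; difference gives rate.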
# PINK1 modulator: modulators of PINK1 expression | PINK1 immunofluorescence, high-content cytometry, 24 h | Potency, µM (titrated, usually from 76.6 µM), for the others: at the top dose activation (PINK1 increase), hits mostly activators | 410,000 tested, 0.2% active; active means well fitted activation curve with a large enough effect; inconclusive means small, poorly fitted or top-dose-only effect; cell line not stated here; further: % of control where 0% means no effect; nearly all actives have a fitted effect of over 65% in size
#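 Measures PINK1 amount and localization on or inside mitochondria by immunofluorescence. Stable cells get compounds at 5 concentrations for 24 hours before fixation and staining; CCCP controls included.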
# ClpP mod: qHTS Assay for Activators of ClpP; AID 651965, 2013; ATP-dependent Clp protease proteolytic subunit (Bacillus subtilis (strain 168)), P80244; Potency, µM (highest dose often 57.5 µM), without a hit: top-dose activity change, negative = active; 340,000 tested, 1.9% active; purified B. subtilis ClpP, FRET peptide cleavage, 20 min; active means well fitted falling curve with a large enough effect; inconclusive means small, poorly fitted or top-dose-only effect; inactive means no such curve, though single readings can be large or run the other way; further: the source files actives as falling curves though it sought activators and does not explain the sign; nearly all actives have a fitted effect of over 65% in size
# Target sequence (P80244 whole entry, looked up): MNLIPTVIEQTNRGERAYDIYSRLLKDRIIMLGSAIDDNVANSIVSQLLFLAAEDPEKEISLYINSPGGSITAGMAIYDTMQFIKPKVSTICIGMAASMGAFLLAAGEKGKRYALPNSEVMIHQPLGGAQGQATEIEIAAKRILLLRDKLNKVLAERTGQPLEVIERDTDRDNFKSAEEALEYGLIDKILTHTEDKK
#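 ClpP 10 microg/mL final, pH 8 Tris/KCl buffer with BSA, glycerol, Tween-20; compound pinned in; FRET-FV substrate; RT 20 min; Ex320/Em430; ΔFRET vs ADEP 5.8 microM, DMSO, no enzyme.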
# Epigenetic reg: derepresses silenced GFP reporter in murine cells; murine LDR cells, GFP reporter derepression, 30 h; 280,000 tested, 0.2% active; Potency, µM (highest dose often 53.9 µM), without a hit: at the top dose GFP activation, hits mostly activators; further: % of control where 0% means no effect; nearly all actives have a fitted effect of over 60% in size
#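 Readout is the number of GFP-expressing murine LDR cells, counted by cytometry following washing. Cells were treated with compound for 30 h at 37 C; the stably integrated CMV-GFP locus is normally silent.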
# VP16 counter: Gal4-VP16 reporter inhibition counter-screen; Potency, µM (series often up to 53.6 µM), without a hit: top-dose activity, negative = inhibition, hits mostly inhibitors; AID 2546; 310,000 tested, 3.5% active; Drosophila S2 Gal4-VP16 UAS-luciferase, luminescence, 20 h;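 further: Gal4-VP16 expression switched on by copper sulfate through the metallothionein promoter; on the % scale 0 is the no-effect control and ±100 the full control effect; nearly all actives have a fitted effect of over 50% in size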
# RORg inh: blocks mouse ROR gamma transcriptional activity; P51450; Drosophila S2 Gal4-RORgamma UAS-luciferase reporter, 20 h; Potency, µM (top dose mostly 53.6 µM), for the others: at the highest dose activity change, negative = inhibition, actives largely listed as inhibitors; 310,000 tested, 5.4% active; AID 2551; further: on the % scale 0 is the no-effect control and ±100 the full control effect; nearly all actives have a fitted effect of over 60% in size
# Target sequence (P51450 whole entry, looked up, the tested form may be a part): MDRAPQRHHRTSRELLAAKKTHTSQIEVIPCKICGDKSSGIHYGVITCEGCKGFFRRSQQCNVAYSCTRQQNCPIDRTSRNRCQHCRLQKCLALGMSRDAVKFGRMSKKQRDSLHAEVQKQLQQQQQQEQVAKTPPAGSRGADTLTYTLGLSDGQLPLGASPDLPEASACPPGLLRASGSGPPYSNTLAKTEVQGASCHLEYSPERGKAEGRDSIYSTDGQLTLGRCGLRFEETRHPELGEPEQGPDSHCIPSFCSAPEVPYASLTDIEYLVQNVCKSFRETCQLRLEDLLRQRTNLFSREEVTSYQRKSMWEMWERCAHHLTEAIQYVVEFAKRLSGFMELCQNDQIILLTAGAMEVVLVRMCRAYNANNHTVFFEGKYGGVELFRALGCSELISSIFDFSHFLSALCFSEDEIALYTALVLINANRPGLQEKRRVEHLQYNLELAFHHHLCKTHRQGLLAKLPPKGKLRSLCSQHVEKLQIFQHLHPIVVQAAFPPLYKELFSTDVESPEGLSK
#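 In this cell-based reporter format, copper sulfate (700 uM final) drives Gal4–ROR gamma fusion expression from a metallothionein promoter in Drosophila Schneider cells; compounds preincubated 1 hr, reporter read after 20 hr at ambient temperature.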
# The depositor's hits bear a star; ? = inconclusive; / = no result given; ! = not active in a repeat; [ ] = another dose, or the depositor's remark. Unless noted, the call rests on the fitted dose curve; in most records, active means well fitted curve in the direction sought with a large enough effect; inconclusive means small, poorly fitted or top-dose-only effect, or another doubt; inactive means no such curve, though single readings can be large; an effect the other way counts as inactive or inconclusive. Potency means the concentration at half of the fitted maximal effect.
SMILES,Sfp PPTase inh,PINK1 modulator,ClpP mod,Epigenetic reg,VP16 counter,RORg inh
O=C(NCCCN1CCN(c2cccc(Cl)c2)CC1)c1ccc2nc(Cc3ccccc3)oc2c1,/,2%,-5%,-1%,/,/
CC(=O)c1ccc(-n2c(CCC(=O)O)ccc2-c2cccs2)cc1,20µM*,0%,-1%,-1%,?,?
CC(=O)N1c2nc(C(C)C)nn2C2(CCCCC2)[C@@H]2CCCC[C@@H]21,/,-1%,0%,-4%,/,/
COc1ccc([C@]23Cc4ccccc4C(O2)C2=C(O3)C(=O)c3ccccc3C2=O)cc1,6%,/,/,/,-12%[10 µM],0%[10 µM]
COc1cccc(Cn2c(NCc3ccc(C)cc3)nc3c2c(=O)n(C)c(=O)n3C)c1,/,6%,4%,0%,/,/
O=C(CN1Cc2ccccc2OC(c2ccsc2)C1)N1CCC(c2nc3ccccc3[nH]2)CC1 (stereo unspecified),/,2%,/,/,/,/
Cc1nc(NC(=O)CSc2nc3cccnc3n2Cc2ccccc2)sc1C,0%,6%,-4%,0%,?,13µM*
CCC(=O)N1CCc2cc(Br)cc(S(=O)(=O)Nc3ccccc3C(=O)OC)c21,/,0%,-1%,-1%,/,/
NC(=O)c1cc2nc(-c3ccco3)cc(C(F)(F)F)n2n1,-6%,0%[38.3 µM],?,0%,-6%,-8%
CC(C)CCNC(=O)COc1ccc2c3c(c(=O)oc2c1)CCC3,-4%,3%[38.3 µM],10µM*,1%,-23%,0%
Cc1ccccc1NC(=S)NCCc1c[nH]c2ccccc12,1%,1%,/,0%,11µM*,7.9µM*
O=C(c1c(F)cccc1F)N1CCN(c2cccc(C(F)(F)F)c2)CC1,1%,3%,-3%,?,18µM*,?
Cc1c(C(=O)NCCN2CCC(c3ccccc3)CC2)cnn1-c1nccc(-c2cccs2)n1,/,1%,/,/,/,/
CC(C)CSc1ccccc1NC(=O)c1sc2nc(-c3ccncc3)ccc2c1N,/,0%,-1%,?,/,/
O=C(CSc1nc2ccccc2c(=O)n1CCCN1CCOCC1)Nc1cccc(S(=O)(=O)N2CCCCCC2)c1,-1%,-2%,18µM*,-2%,-23%,?
Nc1ccccc1-c1ccc(Cl)cc1,/,2%,-1%,/,/,/
COc1ccc(C(=O)c2cn(Cc3ccccc3)c3ccccc3c2=O)cc1OC,/,1%,-2%,2%,/,/
COC(=O)C1=C(C(=O)OC)SC2(S1)C(C(=O)OC)=C(C(=O)OC)SC1=C2c2cc(C)ccc2NC1(C)C,2.8µM*,-1%,-2%,-3%,?,4.5µM*
COc1ccc(N2CCN(C(=S)Nc3cc(C)ccc3C)CC2)cc1,11%,2%[38.3 µM],-1%,-1%,-18%,2µM*
CC(C)(C)c1ccc(OC2C(O)COC2/C=C/C#Cc2ccccc2)cc1 (stereo unspecified),13%,/,/,1%[10.1 µM],15%[10 µM],12%[10 µM]
CCN(C(=O)CSc1nc(-c2ccccc2)no1)c1cccc(C)c1,/,13µM*,0%,-1%,/,/
CCC1(C2CCN(Cc3ccccc3Cl)CC2)NC(=O)N(CC2COc3ccccc3O2)C1=O (stereo unspecified),/,1%,/,/,/,/
Cc1ccc(NC(=S)N(Cc2ccco2)C(C)c2cccs2)c(Cl)c1 (stereo unspecified),8%,6%,0%,0%,6%[10 µM],14%
COc1ccc(NC(=O)C2CCN(C(=O)c3sc4nc[nH]c(=O)c4c3C)CC2)cc1Cl,/,0%,-1%,0%,/,/
CCN1CCN(c2cc(C)c3cc(NC(=O)c4cncc(Br)c4)ccc3n2)CC1,4%,-1%,20µM*,2%,-22%,-3%
SMILES,Sfp PPTase inh,PINK1 modulator,ClpP mod,Epigenetic reg,VP16 counter,RORg inh
O=C(Nc1c(C(=O)Nc2ccc(F)cc2)oc2ccccc12)c1cc2ccccc2o1,/,1%,?,0%,/,/
CC1(C)CC2CC(C)(CN2C(=O)COC(=O)c2cc(Cl)cc(Cl)c2N)C1 (stereo unspecified),-13%,6%[38.3 µM],32µM*,-1%,-7%,5%
O=[N+]([O-])c1ccc(NS(=O)(=O)c2ccc(Cl)c(Cl)c2)cc1,/,16µM*,1%,/,/,/
COc1cccc(Nc2ncc3ncc(=O)n(C[C@H]4CCCO4)c3n2)c1,31%,-1%,/,/,11µM*,-33%
Cc1ccc(/C=C/C(=O)c2c(C)cc(C)[nH]c2=O)cc1,6%,1%[38.3 µM],0%,-1%,?,?
COC(=O)C1=C(C)NC(=S)NC1c1ccc(-c2cccc(Cl)c2)o1 (stereo unspecified),7.1µM*,0%,1%,0%,?,14µM*
CCOC(=O)c1cc(-c2ccc(OC)cc2)n(CCC(=O)NCCc2ccccc2)c1C,/,2%,-3%,0%,/,/
O=c1cc(-c2ccc(F)cc2)nc(SCc2nc(-c3cccc(C(F)(F)F)c3)no2)[nH]1,/,1%,1%,-1%,/,/
Fc1cccc(Cc2noc(CN3CCSCC3)n2)c1,2%,1%,/,0%,-4%,-30%
Cc1ccc(NC(=O)Cn2c(=O)c(C)nc3ccccc32)cc1,4%,4%,1%,?,4%,31%
Cc1ccc2c(=O)cc(C(=O)Nc3c(C)n(C)n(-c4ccccc4)c3=O)oc2c1C,/,1%,-8%,0%,/,/
CCC(C(=O)Nc1ccc(C)c(C)c1)n1c(=O)c(C(F)(F)F)nc2ccccc21 (stereo unspecified),/,2%,-3%,-2%,/,/
COc1ccc(-n2nc(C(=O)N3CCCC(C)C3)c3c4ccccc4n(C)c3c2=O)cc1Cl (stereo unspecified),/,2%,-12%,-1%,/,/
N#C/C(=N/Nc1ccc(OC(F)(F)F)cc1)C(N)=S,?,14µM*,0%,-1%,4.5µM*,4.5µM*
C/C(CCc1oc2c(Br)cc(Br)cc2c1-c1ccc(C)o1)=N\O,22µM*,?,-1%,-1%,?,-100%
CCCCc1nc2ccccc2n2c(-c3ccc(C)cc3)c3c(=O)n(C)c(=O)n(C)c3c12,/,1%,-14%,0%,/,/
Cc1cc(/C=C2\SC(=S)NC2=O)c(C)n1-c1ccccc1,-26%,-1%,/,5%,?,10µM*
CCCCCC(=O)N1CCN(CCN=CC2=C(O)CC(c3cccs3)CC2=O)CC1 (stereo unspecified),21%,-1%,32µM*!,-1%,4%,4%
COc1ccc(Cc2c(-c3cccc(Br)c3)nc3ccc(Cl)cn23)c(C)c1,/,2%,-9%,/,/,/
CC(C)C[C@H](NC(=O)c1nc[nH]c1C(=O)N[C@@H](CCCCNC(=O)OC(C)(C)C)C(=O)OC(C)(C)C)C(=O)OCc1ccccc1,16%,3%,-1%,/,?,7.1µM*
CC(=O)c1c(N)[nH]c(-c2ccccc2)nc1=S,8%,2%,1%,?,0.79µM*,0.32µM*

# Compound activity as filed in PubChem BioAssay.
